# Sampled rows, rich in hits. Any-hit rate of the full collection: about 21%.
# Pf growth 96h: Primary qHTS for delayed death inhibitors of the malarial parasite plastid, 96 hour incubation | Potency, µM (titrated, usually from 28.7 µM), inactives show top-dose activity change, negative = inhibition, most hits filed as inhibitors | 6.9% of 320,000 active | P. falciparum luciferase reporter growth, 96 h | AID 504834, 2011; also: potency is read from the fitted curve at half-maximal effect; % is scaled to controls: 0 for no effect and ±100 for the full control effect
#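 Luminescence readout: decreased luciferase signal marks inhibited growth of reporter-expressing P. falciparum in infected red cells (2% hematocrit, 0.05% parasitemia final), exposed to compound two generations (96 h, 37 C, 5% CO2).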
# Pf growth 48h: Primary qHTS for delayed death inhibitors of the malarial parasite plastid, 48 hour incubation; P. falciparum luciferase growth in erythrocytes, 48 h; 5.9% of 310,000 active; Potency, µM (doses to about 28.7 µM), for inactives: top-dose activity change, negative = inhibition, usual class: inhibitors; also: potency is read from the fitted curve at half-maximal effect; % is scaled to controls: 0 for no effect and ±100 for the full control effect
#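 Luciferase-expressing P. falciparum in infected erythrocytes (2% hematocrit, 0.1% parasitemia final) in RPMI 1640/0.5% Albumax were exposed to compound for 48 hours at 37 C, 5% CO2; growth read as luminescence.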
# CHX counter: Cycloheximide Counterscreen for Small Molecule Inhibitors of Shiga Toxin. cell reporter, cycloheximide protein synthesis inhibition counterscreen. max response, %. 12% of 300,000 active. AID 2314, 2010; in the data active = max response mostly above about 13%, no sharp cut-off; inactive = mostly below about 14%; also: read at 38.3 µM for the half of the compounds with a filed dose; 0% is about no effect
# Shiga inhibitor: A qHTS for Small Molecule Inhibitors of Shiga Toxin; Vero cells, Shiga toxin protein synthesis inhibition reporter; inhibition, % at 38.7 µM; 9.2% of 290,000 active; AID 2315, 2010; in the data active = inhibition mostly above about 28%, no sharp cut-off; inactive = mostly below about 43%; also: 0% is about no effect
# NS1 function inh: qHTS Assay for Inhibitors of Influenza NS1 Protein Function; Potency, µM (series often up to 46.1 µM), for inactives: top-dose activity, positive = more growth; 0.4% of 270,000 active; AID 2326, 2010; calls by dose curve; also: potency is read from the fitted curve at half-maximal effect; actives are rising curves; nearly all actives have a fitted effect of over 50% in size
#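 Compounds were scored for reversing the slow growth caused by influenza A NS1 in S. cerevisiae, measured by optical density at 600 nm. Assay medium contained 2% galactose at pH 6.0; NS1-free yeast of the same strain were the positive control.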
# Numbers without * were called inactive; i = inactive; ? = inconclusive; . = no result given; ! = not active in a repeat. Unless noted, calls follow the shape of the dose curve; as a rule, active = well fitted inhibition curve with a large enough effect; inconclusive = small, poorly fitted or top-dose-only effect, or another doubt; inactive = no such curve, though single readings can be large or run the other way.
SMILES,Pf growth 96h,Pf growth 48h,CHX counter,Shiga inhibitor,NS1 function inh
Cc1cc(-c2nnc(-c3cccc(Cl)c3)o2)no1,222%,112%,37*,93*,0%
S=c1[nH]c2ccc3ccccc3c2[nH]1,?,21%,19,60,-63%
COc1ccc2c(c1)CCC1C2=NN(/C(C)=C\C(C)=O)C1c1ccc(F)cc1 (centres undefined),-11%,?,62*,60*,-11%
COc1ccc(N/C=C\C(=O)c2ccc(C)cc2)cc1OC,?,38%,46*,85*,-5%
O=C(COC(=O)c1ccccc1NC(=O)C1CC1)c1ccc2c(c1)OCCO2,?,4%,54*,75*,3%
COc1ccc(NS(=O)(=O)c2ccc3c(c2)NC(=O)CCS3)cc1Cl,5.9µM*,-26%,-2,12,?
Cc1ccc(CNC(=O)c2cc3c(=O)n4ccccc4nc3n(Cc3ccco3)c2=N)cc1,.,?,-3,-14,13%
COc1cccc(-c2nc(NCCN3CCOCC3)c3ccccc3n2)c1O,26%,?,-4,-21,-6%
Fc1ccc2c(Cl)c(-c3nnc(-c4cccs4)o3)sc2c1,27%,215%,35*,78*,2%
COc1ccc(-n2cnc3cc(N)ccc32)cc1,?,?,13*,12,20%
O=C(NNC(=O)c1cc(-c2ccccc2)nn1-c1ccccc1)c1ccccc1,28%,17%,8.5*,13,-1%
COc1ccc(/C=C/C(=O)NC2CCS(=O)(=O)C2)cc1 (centres undefined),-4%,-19%,.,.,.
Nc1nc(Oc2ccc(F)cc2)c(Br)c(=O)[nH]1,?,12%,-1,8,5%
O=C(C1CCC1)N1CCN(c2ccnc3cc(Cl)ccc23)CC1,10µM*,13µM*,-2,6,-45%
C=CCc1c(C)nc2ccc(C(=O)OCC)cc2c1Cl,i,-21%,10,41*,0%
CN(C)c1ccc(-c2cc(C3C4C=CCCC4(C)C(=O)N3Cc3ccccc3)ccc2F)cc1 (centres undefined),.,.,5,41,.
O=C(Nc1ccc(CN2CCS(=O)(=O)CC2)cc1)c1ccc(Cl)cc1,-7%,-7%,16*,38,6%
O=C(O)CC/C(=N\NC(=O)CNC(=O)c1ccc(F)cc1)c1ccccc1,48%,11%,3,6,3%
CCOC(=O)Cc1csc(NC(=O)Nc2ccc(Cl)cc2)n1,?,?,2,19,-5%
Cc1ccc(NC(=O)C(C)N2C(=O)c3ccccc3C2=O)c(C)c1 (centres undefined),-2%,-24%,-4,-3,32%
O=C(NCCNc1ccc(Cl)cc1[N+](=O)[O-])c1ccccc1F,?,10%,12*,19,-9%
Cc1cc(NC(=O)CSc2ncc(CO)n2Cc2ccc(F)cc2)no1,-7%,2%,-3,2,-1%
CCOC(=O)N1CCN(c2nc(-c3ccc(F)cc3)cs2)CC1,92%,13%,23*,48*,-12%
CCn1cc(CN2CCC(C(=O)Nc3ccc(Oc4cccnc4)cc3)CC2)c(C)n1,5%,?,-3,-35,14%
CCOC(=O)c1cc(NC(=O)c2ccco2)ccc1N1CCOCC1,0%,5%,7,13,-2%
SMILES,Pf growth 96h,Pf growth 48h,CHX counter,Shiga inhibitor,NS1 function inh
CCOc1cc(C(=S)N2CCOCC2)ccc1OC,.,13%,-2,-13,0%
COc1cc2c(cc1OC)C(C)N(C(=O)c1cccc([N+](=O)[O-])c1)CC2 (centres undefined),0.52µM*,-8%,-4,-8,.
COc1cc(OC)c(-n2cc(-c3ccc(OC)c(OC)c3)[nH]c2=S)cc1Cl,111%,?,-1,2,6%
CCOC(=O)C1CCCN(CCC(=O)Nc2cccc(C)c2)C1 (centres undefined),20%,144%,49*,82*,-4%
NS(=O)(=O)c1ccc(CCNC(=O)C2CCCN(S(=O)(=O)c3cccnc3)C2)cc1 (centres undefined),7.4µM*,.,-7,2,-4%
Cc1ccc2nc(N3CCN(CCO)CC3)nc(-c3ccccc3)c2c1,?,?,3,-2,-1%
